About 7,900 targets were measured; listed, in parts, are those with a hit and a random draw of the rest. About 0.6% of all pairs of compound and target were hits.
What follows are targets tested with C1=CC=C(C=C1)[C@H](COC2=CC3=C(C=C2)NC(=O)N3)NC(=O)C4=CC=CN(C4=O)CC5=CC(=C(C=C5)F)F (assay: log2 fold change, soluble protein after heating vs DMSO (PISA); higher = thermal stabilisation; K562 cells, 10 uM, 30 min; active = over 0.2 and 3.5 SD of the protein, either way, in both replicates (recomputed)).
Outline: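 Quantification of soluble protein used TMTpro 16plex LC-MS/MS, with channel sums equalised. Samples were the supernatant after 21,000xg for 90 min of pooled aliquots from K562 cells (2×10^6 cells/mL) treated with 10 μM compound for 30 min, heated for 3 min over 48°C-58°C, and extracted in PBS with 0.5% NP-40 at 4°C. Values, from duplicates, describe thermal stability against control samples on a log2 fold-change scale.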

Sequence of UniProt Q9BXW9 (Q9BXW9 whole entry, looked up): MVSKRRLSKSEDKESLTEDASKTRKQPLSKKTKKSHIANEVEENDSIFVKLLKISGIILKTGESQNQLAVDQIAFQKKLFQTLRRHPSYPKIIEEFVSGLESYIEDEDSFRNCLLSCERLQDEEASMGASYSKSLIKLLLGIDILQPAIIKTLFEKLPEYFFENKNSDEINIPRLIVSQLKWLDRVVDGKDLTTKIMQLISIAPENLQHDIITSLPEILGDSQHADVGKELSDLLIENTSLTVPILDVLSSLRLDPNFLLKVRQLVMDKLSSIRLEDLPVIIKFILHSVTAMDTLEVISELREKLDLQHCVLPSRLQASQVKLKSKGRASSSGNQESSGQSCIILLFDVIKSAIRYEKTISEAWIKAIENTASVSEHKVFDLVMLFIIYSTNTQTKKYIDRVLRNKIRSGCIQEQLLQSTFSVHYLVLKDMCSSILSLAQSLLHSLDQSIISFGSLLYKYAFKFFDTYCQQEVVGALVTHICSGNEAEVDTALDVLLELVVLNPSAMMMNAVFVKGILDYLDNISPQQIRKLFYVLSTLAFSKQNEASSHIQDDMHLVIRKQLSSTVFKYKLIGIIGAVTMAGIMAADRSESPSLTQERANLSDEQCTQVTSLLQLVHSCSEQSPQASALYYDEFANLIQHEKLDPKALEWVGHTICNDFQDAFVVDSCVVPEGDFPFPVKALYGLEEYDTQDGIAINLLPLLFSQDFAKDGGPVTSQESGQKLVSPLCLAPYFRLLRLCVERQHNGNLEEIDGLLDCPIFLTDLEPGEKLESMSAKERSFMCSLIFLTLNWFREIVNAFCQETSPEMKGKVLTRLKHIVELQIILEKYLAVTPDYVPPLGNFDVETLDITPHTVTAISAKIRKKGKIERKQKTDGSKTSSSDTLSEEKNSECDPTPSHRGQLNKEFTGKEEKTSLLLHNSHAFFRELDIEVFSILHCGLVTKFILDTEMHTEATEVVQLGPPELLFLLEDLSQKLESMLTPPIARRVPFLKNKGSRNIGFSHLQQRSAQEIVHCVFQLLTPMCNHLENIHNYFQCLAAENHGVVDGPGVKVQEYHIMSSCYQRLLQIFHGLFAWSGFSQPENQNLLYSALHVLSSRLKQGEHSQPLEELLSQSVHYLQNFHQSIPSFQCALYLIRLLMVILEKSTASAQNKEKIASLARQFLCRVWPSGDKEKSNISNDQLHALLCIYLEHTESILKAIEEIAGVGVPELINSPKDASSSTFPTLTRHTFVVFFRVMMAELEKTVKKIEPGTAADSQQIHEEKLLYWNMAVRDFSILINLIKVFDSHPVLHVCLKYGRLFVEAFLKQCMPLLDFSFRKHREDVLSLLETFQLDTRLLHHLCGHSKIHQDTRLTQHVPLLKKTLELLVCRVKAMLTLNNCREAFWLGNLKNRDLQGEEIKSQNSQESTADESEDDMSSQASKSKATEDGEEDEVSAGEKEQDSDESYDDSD
Sequence of UniProt Q92522 (Q92522 whole entry, looked up): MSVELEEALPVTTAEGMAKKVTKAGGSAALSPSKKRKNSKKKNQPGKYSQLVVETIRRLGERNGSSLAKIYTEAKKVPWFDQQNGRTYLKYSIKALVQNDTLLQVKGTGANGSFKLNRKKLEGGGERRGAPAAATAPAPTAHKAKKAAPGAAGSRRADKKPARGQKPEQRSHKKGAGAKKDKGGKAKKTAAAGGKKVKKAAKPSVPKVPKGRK
Sequence of UniProt P04066 (P04066 whole entry, looked up): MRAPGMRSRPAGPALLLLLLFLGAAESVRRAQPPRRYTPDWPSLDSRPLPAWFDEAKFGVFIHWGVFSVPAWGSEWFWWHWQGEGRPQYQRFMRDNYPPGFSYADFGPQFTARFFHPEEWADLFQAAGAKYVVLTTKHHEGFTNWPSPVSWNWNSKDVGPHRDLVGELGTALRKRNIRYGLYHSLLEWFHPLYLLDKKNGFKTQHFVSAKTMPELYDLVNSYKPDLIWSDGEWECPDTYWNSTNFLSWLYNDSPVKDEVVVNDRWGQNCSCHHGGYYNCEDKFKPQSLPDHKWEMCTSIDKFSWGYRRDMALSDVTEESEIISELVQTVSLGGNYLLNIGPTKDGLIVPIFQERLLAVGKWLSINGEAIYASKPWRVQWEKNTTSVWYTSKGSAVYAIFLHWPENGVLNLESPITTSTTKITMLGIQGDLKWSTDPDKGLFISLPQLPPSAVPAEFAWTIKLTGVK
Sequence of UniProt P52789 (P52789 whole entry, looked up): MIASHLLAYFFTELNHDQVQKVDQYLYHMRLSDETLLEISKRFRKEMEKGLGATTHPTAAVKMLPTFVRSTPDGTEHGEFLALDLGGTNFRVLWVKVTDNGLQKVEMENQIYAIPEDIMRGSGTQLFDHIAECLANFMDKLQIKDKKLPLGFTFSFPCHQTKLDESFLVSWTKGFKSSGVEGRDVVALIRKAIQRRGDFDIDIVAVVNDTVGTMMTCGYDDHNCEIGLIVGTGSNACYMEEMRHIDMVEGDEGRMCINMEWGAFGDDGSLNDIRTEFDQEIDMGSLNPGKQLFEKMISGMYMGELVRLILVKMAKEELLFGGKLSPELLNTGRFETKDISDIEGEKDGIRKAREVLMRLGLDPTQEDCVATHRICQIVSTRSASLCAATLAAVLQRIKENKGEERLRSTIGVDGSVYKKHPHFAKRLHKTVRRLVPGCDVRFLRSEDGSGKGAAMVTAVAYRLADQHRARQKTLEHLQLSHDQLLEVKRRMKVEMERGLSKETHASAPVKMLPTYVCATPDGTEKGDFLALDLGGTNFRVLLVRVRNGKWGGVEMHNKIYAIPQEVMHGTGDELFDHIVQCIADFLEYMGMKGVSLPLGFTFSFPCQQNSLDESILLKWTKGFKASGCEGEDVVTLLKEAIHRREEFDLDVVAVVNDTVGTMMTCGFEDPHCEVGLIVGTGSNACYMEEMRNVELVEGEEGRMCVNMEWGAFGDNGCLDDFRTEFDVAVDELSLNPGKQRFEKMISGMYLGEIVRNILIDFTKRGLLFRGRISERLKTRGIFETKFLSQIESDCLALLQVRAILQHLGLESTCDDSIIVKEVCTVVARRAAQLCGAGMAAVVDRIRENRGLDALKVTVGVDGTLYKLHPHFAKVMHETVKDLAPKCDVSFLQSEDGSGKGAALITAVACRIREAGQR
Sequence of UniProt P29084 (P29084 whole entry, looked up): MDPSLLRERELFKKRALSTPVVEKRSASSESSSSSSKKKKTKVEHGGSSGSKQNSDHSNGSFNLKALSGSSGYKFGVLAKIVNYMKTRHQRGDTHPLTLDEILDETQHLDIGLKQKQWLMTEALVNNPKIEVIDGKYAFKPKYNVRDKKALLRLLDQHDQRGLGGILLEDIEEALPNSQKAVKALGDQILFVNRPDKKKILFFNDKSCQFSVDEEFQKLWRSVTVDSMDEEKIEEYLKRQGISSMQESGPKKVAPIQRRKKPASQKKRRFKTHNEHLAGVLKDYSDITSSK
Sequence of UniProt P55795 (P55795 whole entry, looked up): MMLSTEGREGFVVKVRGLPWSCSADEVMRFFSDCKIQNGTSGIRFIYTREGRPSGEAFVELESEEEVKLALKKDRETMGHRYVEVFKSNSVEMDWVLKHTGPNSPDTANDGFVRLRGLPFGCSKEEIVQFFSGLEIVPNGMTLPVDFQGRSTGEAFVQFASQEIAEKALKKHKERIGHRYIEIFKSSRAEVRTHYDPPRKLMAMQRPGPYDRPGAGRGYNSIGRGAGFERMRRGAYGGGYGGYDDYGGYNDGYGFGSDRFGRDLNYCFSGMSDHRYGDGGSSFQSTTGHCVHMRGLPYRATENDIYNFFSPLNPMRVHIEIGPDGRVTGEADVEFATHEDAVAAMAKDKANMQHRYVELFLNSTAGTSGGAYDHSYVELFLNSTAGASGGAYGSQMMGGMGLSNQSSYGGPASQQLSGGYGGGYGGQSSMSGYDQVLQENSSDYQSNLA
Sequence of UniProt P37268 (P37268 whole entry, looked up): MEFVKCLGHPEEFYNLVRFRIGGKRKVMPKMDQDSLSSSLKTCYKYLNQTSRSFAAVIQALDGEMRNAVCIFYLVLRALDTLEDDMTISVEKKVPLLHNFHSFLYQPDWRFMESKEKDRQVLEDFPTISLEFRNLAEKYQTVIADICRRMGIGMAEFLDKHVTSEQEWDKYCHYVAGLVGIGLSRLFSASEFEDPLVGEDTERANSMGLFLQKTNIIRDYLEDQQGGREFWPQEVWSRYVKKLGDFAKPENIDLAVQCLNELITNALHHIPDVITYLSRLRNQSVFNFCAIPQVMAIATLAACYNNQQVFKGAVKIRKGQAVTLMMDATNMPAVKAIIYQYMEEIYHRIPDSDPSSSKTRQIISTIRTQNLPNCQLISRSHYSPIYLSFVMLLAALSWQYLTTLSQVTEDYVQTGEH
Sequence of UniProt P52657 (P52657 whole entry, looked up): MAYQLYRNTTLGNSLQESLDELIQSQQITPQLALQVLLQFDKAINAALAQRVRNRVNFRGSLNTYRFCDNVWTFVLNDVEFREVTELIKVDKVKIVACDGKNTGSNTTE
Sequence of UniProt Q9H4G4 (Q9H4G4 whole entry, looked up): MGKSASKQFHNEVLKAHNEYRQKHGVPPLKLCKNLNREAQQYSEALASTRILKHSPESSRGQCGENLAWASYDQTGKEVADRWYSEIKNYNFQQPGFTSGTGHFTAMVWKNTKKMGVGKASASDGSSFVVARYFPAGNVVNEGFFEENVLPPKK
Sequence of UniProt P52655 (P52655 whole entry, looked up): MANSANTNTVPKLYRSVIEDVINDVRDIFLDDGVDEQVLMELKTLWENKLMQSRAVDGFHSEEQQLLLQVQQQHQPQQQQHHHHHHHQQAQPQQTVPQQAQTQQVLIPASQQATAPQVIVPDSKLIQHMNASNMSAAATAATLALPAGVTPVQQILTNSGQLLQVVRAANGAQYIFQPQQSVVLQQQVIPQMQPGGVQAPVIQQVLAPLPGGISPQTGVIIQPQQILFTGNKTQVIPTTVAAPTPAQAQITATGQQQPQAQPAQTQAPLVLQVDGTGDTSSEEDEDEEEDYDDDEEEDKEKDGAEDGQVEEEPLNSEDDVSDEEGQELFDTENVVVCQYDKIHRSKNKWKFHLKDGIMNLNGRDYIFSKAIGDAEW
Sequence of UniProt Q96HJ9 (Q96HJ9 whole entry, looked up): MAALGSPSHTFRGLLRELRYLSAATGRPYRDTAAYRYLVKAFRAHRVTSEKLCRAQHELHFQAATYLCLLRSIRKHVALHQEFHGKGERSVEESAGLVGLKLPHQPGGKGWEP

Row | Target | log2 fold change
1 | GTF2A2 (UniProt P52657) | 0.003 (inactive)
2 | FANCD2 isoform 1 (UniProt Q9BXW9) | -0.018 (inactive)
3 | GTF2A1 (UniProt P52655) | 0.04 (inactive)
4 | FMC1 (UniProt Q96HJ9) | 0.009 (inactive)
5 | FAT2 (UniProt Q9NYQ8) | -0.092 (inactive)
6 | GLIPR2 (UniProt Q9H4G4) | -0.092 (inactive)
7 | FUCA1 (UniProt P04066) | -0.001 (inactive)
8 | FAT1 (UniProt Q14517) | -0.059 (inactive)
9 | HDAC10 (UniProt Q969S8) | -0.061 (inactive)
10 | HAUS4 (UniProt Q9H6D7) | 0.094 (inactive)
11 | H1FX (UniProt Q92522) | 0.088 (inactive)
12 | HK2 (UniProt P52789) | -0.006 (inactive)
13 | GAGE12F (UniProt P0CL80) | -0.016 (inactive)
14 | GYG1 (UniProt P46976) | 0.02 (inactive)
15 | HMOX2 (UniProt P30519) | 0.024 (inactive)
16 | HNRNPH2 (UniProt P55795) | -0.096 (inactive)
17 | GDE1 (UniProt Q9NZC3) | -0.019 (inactive)
18 | HDAC2 (UniProt Q92769) | 0.022 (inactive)
19 | FUNDC1 (UniProt Q8IVP5) | 0.052 (inactive)
20 | GTF2E2 (UniProt P29084) | -0.009 (inactive)
21 | GPAT4 (UniProt Q86UL3) | 0.023 (inactive)
22 | HBZ, A0A494C057 | -0.047 (inactive)
23 | FDFT1 (UniProt P37268) | -0.064 (inactive)
24 | HSPA8 (UniProt E9PN89) | 0 (inactive)
